In PubChem BioAssay (NCI):
Compounds without any hit were thinned out: in the full panel of roughly 79,000, 15% have a hit. A number with no mark means an inactive call. The source made the active and inactive calls. Cut-off read from the data, not from the text of the source: active = growth inhibition above about 70%; inactive = the rest.

Tests used:
[1] = NCI Yeast Anticancer Drug Screen. Data for the rad50 strain (AID 155);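 note: 0% = growth of vehicle-only cultures of the same strain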; settings: S. cerevisiae rad50 strain growth inhibition, active compounds read high
In short: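 Readout: growth inhibition relative to vehicle-treated cultures. Compound exposure was carried out in a genetically defined yeast strain deficient in DNA damage repair.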

[2] = NCI Yeast Anticancer Drug Screen. Data for the mec2-1 strain (AID 157); settings: S. cerevisiae mec2-1 strain, active compounds read high
In short: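 Compounds were applied to mec2-1 yeast cells. Their growth was then compared with that of vehicle-treated cultures to give growth inhibition.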

[3] = NCI Yeast Anticancer Drug Screen. Data for the sgs1 mgt1 strain (AID 161);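 note: 0% = growth of cultures given vehicle only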; settings: S. cerevisiae sgs1 mgt1 strain, active compounds read high
In short: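 Compounds are added to genetically altered yeast, and growth is compared with cultures given vehicle alone to give percent inhibition.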

[4] = NCI Yeast Anticancer Drug Screen. Data for the cln2 rad14 strain (AID 165);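 note: 0% = growth equal to vehicle treated cultures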; settings: S. cerevisiae cln2 rad14 strain, active compounds read high
In short: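 Strain: cln2 rad14 yeast, altered in cell cycle control and DNA damage repair. Read-out: growth inhibition vs vehicle.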

[5] = NCI Yeast Anticancer Drug Screen. Data for the bub3 strain (AID 167); settings: S. cerevisiae bub3 mutant strain, active compounds read high
In short: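 Readout: yeast growth inhibition, expressed relative to vehicle-only wells. The test organism is a mutant strain from a panel with lesions in DNA repair or checkpoint genes.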

[6] = NCI Yeast Anticancer Drug Screen. Data for the mlh1 rad18 strain (AID 175); settings: S. cerevisiae mlh1 rad18 strain growth inhibition, active compounds read high
In short: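 A repair-deficient yeast strain is exposed to test compound, and growth is scored relative to vehicle-treated controls.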

[7] = at 5.0 µM (retest, dose inferred, filed as 0.5)
[8] = at 50.0 µM (retest, dose inferred, filed as 5.0)

| Compound | growth inhibition [1, 7] [%] | growth inhibition [1, 8] | growth inhibition ([1]; at 50.0 µM) | growth inhibition [2, 7] [%] | growth inhibition [2, 8] | growth inhibition ([2]; at 50.0 µM) | growth inhibition [3, 7] [%] | growth inhibition [3, 8] | growth inhibition ([3]; at 50.0 µM) | growth inhibition [4, 7] [%] | growth inhibition [4, 8] | growth inhibition ([4]; at 50.0 µM) | growth inhibition [5, 7] [%] | growth inhibition [5, 8] | growth inhibition ([5]; at 50.0 µM) | growth inhibition [6, 7] [%] | growth inhibition [6, 8] | growth inhibition ([6]; at 50.0 µM) |
| --- | --- | --- | --- | --- | --- | --- | --- | --- | --- | --- | --- | --- | --- | --- | --- | --- | --- | --- |
| CCCCN(CCCC)C(=O)c1ccc(Cl)cc1Cl | 7 | 97% (active) | 98.5% (active) | 7 | 98% (active) | 97.7% (active) | 6 | 97% (active) | 98.4% (active) | 11 | 87% (active) | 96.2% (active) | 26 | 90% (active) | 96.5% (active) | 13 | 97% (active) | 98.3% (active) |
| OC(CN1CCc2ccccc2C1)c1ccc2ccccc2c1 (configuration not stated) | 23 | 64% | 86.5% (active) | 18 | 58% | 50.5% | 34 | 86% (active) | 88.5% (active) | 26 | 58% | 68.3% | 36 | 93% (active) | 94.6% (active) | 25 | 82% (active) | 45.3% |
| COC1=CC(=O)c2c(ccc3ncnc(N)c23)C1=O | 20 | 73% (active) | 22% | 15 | 15% | 3.35% | 14 | 28% | -6% | 18 | 32% | 24.9% | 19 | -11% | 17.5% | 13 | 59% | -4.3% |
| CCCCCCCC/C(C=O)=C\c1ccccc1 | -3 | -25% | 77.8% (active) | -21 | -2% | 72.8% (active) | -3 | 3% | 78.2% (active) | -1 | 7% | 45% | -11 | -19% | 64.8% | -3 | -13% | 77.9% (active) |
| S=C(S)NCCN1CCNC1=S | 10 | 76% (active) | 60.4% | 5 | 50% | 60.9% | 5 | 64% | 80% (active) | 2 | 18% | -5.05% | 14 | 95% (active) | 63.8% | 7 | 78% (active) | 77.1% (active) |
| C/C(=N/NC(N)=S)C(C)C | 11 | 37% | 14.3% | 2 | 2% | -9.9% | 2 | 3% | -11.1% | 4 | -5% | 37.6% | 1 | -3% | 17.4% | 2 | -2% | 4.8% |
| N#Cc1c(-c2ccc(Cl)cc2)c(C#N)c(=O)n(NS(=O)(=O)c2ccccc2)c1S | 51 | 83% (active) | 39.6% | 29 | 78% (active) | 86.2% (active) | 30 | 93% (active) | 81.3% (active) | 46 | 63% | 19.4% | 50 | 88% (active) | 70.8% (active) | 36 | 71% (active) | 77.5% (active) |
| Cc1cc(Cl)cc2c1NC(=O)C2(O)C(C)C(=O)c1ccc(Cl)cc1 (configuration not stated) | -2 | 63% | 99.4% (active) | -1 | 71% (active) | 98.5% (active) | 11 | 77% (active) | 99.5% (active) | -1 | 99% (active) | 99.1% (active) | -4 | 99% (active) | 99.5% (active) | -5 | 77% (active) | 98.8% (active) |
| CC/C(=C\c1cccc(OC)c1)c1ccncc1 | 17 | 84% (active) | 94.7% (active) | 12 | 92% (active) | 94.2% (active) | 40 | 91% (active) | 95.3% (active) | 14 | 81% (active) | 90.3% (active) | 35 | 89% (active) | 94.8% (active) | 32 | 87% (active) | 93.9% (active) |
